# Values joined by “and” are separate entries in the source; they are usually repeats but may differ in a detail not shown here. Equal values may be shown once. Some compounds were tested as several samples or in several runs, with calls that do not always agree. Active and inactive are the calls of the source. Rule for the calls: active = hit-call score of the fitted dose curve at least 0.9, where 1 is the maximum; inactive = score below 0.9.
# Key:
# [1] = read-out: Intercellular Adhesion Molecule 1 (ICAM1), ICAM1 (gene 3383); assay: BSK_BE3C_ICAM1: BioMAP Diversity Plus: BE3C Assay for Intercellular Adhesion Molecule 1 (ICAM1) Biomarker Activity (AID 2284278); conditions: primary human bronchial epithelial cells
# Procedure, shortened: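 Primary human bronchial epithelial cells were exposed to compound for 24 h, after which cell-surface ICAM-1 was quantified by ELISA. Activity was fitted in the gain-of-signal direction against DMSO as negative control and baseline.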
# [2] = read-out: Interferon-inducible T-cell alpha chemoattractant (ITAC), CXCL11 (gene 6373); assay: BSK_BE3C_ITAC: BioMAP Diversity Plus: BE3C Assay for Interferon-inducible T-cell alpha chemoattractant (ITAC) Biomarker Activity (AID 2284279); conditions: primary human bronchial epithelial cells
# Procedure, shortened: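 The assay measures I-TAC levels by ELISA in human primary bronchial epithelial cell cultures 24 hours after chemical treatment. Values reflect signal increase over the DMSO baseline.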
# [3] = read-out: Interleukin-8 (IL8), CXCL8 (gene 3576); assay: BSK_BE3C_IL8: BioMAP Diversity Plus: BE3C Assay for Interleukin-8 (IL8) Biomarker Activity (AID 2284280); conditions: primary human bronchial epithelial cells
# Procedure, shortened: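 Primary human bronchial epithelial cells (BE3C system) exposed 24 h; IL-8 measured by ELISA and fitted in positive direction versus DMSO. Overt cytotoxicity assessed by SRB total-protein staining in parallel cultures.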
# [4] = read-out: Epidermal growth factor receptor (EGFR), EGFR (gene 1956); assay: BSK_BE3C_EGFR: BioMAP Diversity Plus: BE3C Assay for Epidermal growth factor receptor (EGFR) Biomarker Activity (AID 2284281); conditions: primary human bronchial epithelial cells
# Procedure, shortened: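 Human primary bronchial epithelial cells (BE3C system) dosed with chemicals; EGFR measured by ELISA at 24 h, fitted in the positive direction relative to DMSO. Cytotoxicity tracked in parallel cultures by SRB total-protein staining.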
# KRT18 (gene 3875) = assay: BSK_BE3C_Keratin818: BioMAP Diversity Plus: BE3C Assay for Keratin 818 Biomarker Activity (AID 2284282); conditions: primary human bronchial epithelial cells
# Procedure, shortened: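 Human primary bronchial epithelial cells in the BE3C system were exposed to test chemical for 24 h, then Keratin 8/18 was quantified by ELISA. Activity was fitted in the positive direction against DMSO as negative control and baseline.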
# [5] = read-out: Matrix Metallopeptidase 9 (MMP9), MMP9 (gene 4318); assay: BSK_BE3C_MMP9: BioMAP Diversity Plus: BE3C Assay for Matrix Metallopeptidase 9 (MMP9) Biomarker Activity (AID 2284283); conditions: primary human bronchial epithelial cells
# Procedure, shortened: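 BE3C, human bronchial epithelial primary cells; 24 h post-dose; MMP-9 by ELISA; positive fit vs DMSO; SRB (0.1%, TCA-fixed, 560 nm) parallel cytotox.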
# [6] = read-out: Plasminogen activator inhibitor-1 (PAI1), SERPINE1 (gene 5054); assay: BSK_CASM3C_PAI1: BioMAP Diversity Plus: CASM3C Assay for Plasminogen activator inhibitor-1 (PAI1) Biomarker Activity (AID 2284284); conditions: primary human coronary artery smooth muscle cells;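 note: PAI-1 protein level measured by ELISA 24 h after dosing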
# [7] = read-out: Monocyte Chemoattractant Protein-1 (MCP1), CCL2 (gene 6347); assay: BSK_hDFCGF_MCP1: BioMAP Diversity Plus: hDFCGF Assay for Monocyte Chemoattractant Protein-1 (MCP1) Biomarker Activity (AID 2284285); conditions: primary human foreskin fibroblasts
# Experimental: BSK_hDFCGF is a cell-based, multiplexed-readout assay that uses foreskin fibroblast, a human skin primary cell, with measurements taken at 24 hours after chemical dosing in a 96-well plate.BSK_hDFCGF_MCP1 is an assay component measured in the BSK_hDFCGF assay. It measures MCP-1 antibody related to regulation of gene expression using ELISA technology.Data from the assay component BSK_hDFCGF_MCP1 was analyzed at the endpoint, BSK_hDFCGF_MCP1, in the positive analysis fitting direction relative to DMSO as the negative control and baseline of activity. Using a type of binding reporter, gain or loss-of-signal activity can be used to understand protein changes. To generalize the intended target to other relatable targets, this assay endpoint is annotated to the 'cytokine' intended target family, where the subfamily is 'chemotactic factor'.
# The levels of cell surface (or secreted, indicated by the prefix "s") biomarker endpoints were measured by ELISA. Overt cytotoxicity to cells in confluent adherent cultures (all systems other than the BT system) was assessed by measuring total protein levels using sulforhodamine B (SRB) staining in parallel cultures at the time of biomarker measurements, indicated as SRB endpoints. For proliferation assays for adherent cell types, individual cell types are cultured at sub-confluence and relative cell numbers quantified by SRB staining at time points optimized for each system (48 h: 3C and CASM3C systems; 72 h: BT and HDF3CGF systems; 96 h: SAg system). SRB was performed by staining cells with 0.1% SRB after fixation with 10% TCA and reading wells at 560 nm.Viability and proliferation of PBMC (T cells) was quantified by Alamar Blue reduction for the SAg and BT systems. For PBMC viability (referred to as PBMC Cytotoxicity within the assay endpoint names), cells were plated (75,000/well in a 96-well plate) and then chemical samples added for 1 h before addition of activators, SEB and TSST-1 (20 ng/mL final concentration each). Cells were incubated for 90 h. Then, Alamar Blue (20 uL/well) (Invitrogen, Cat DAL1100) was added for 6 h, and the plates were read with a fluorescence microplate reader at 546/580 nm (excitation/emission). For PBMC proliferation, cells were plated and activated as above but incubated for only 16 h prior to addition of Alamar Blue. Plates were read after 6 h.
# [8] = read-out: Vascular cell adhesion molecule 1 (VCAM1), VCAM1 (gene 7412); assay: BSK_IMphg_VCAM1: BioMAP Diversity Plus: IMphg Assay for Vascular cell adhesion molecule 1 (VCAM1) Biomarker Activity (AID 2284286); conditions: primary human endothelial cells with macrophages
# Procedure, shortened: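 Human venular endothelial cells co-cultured with macrophages; VCAM-1 quantified by ELISA 24 h after dosing, fitted in the positive direction against DMSO. Cytotoxicity was checked in parallel cultures by SRB total-protein staining (0.1% SRB after 10% TCA fixation, 560 nm).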
# [9] = read-out: Intercellular Adhesion Molecule 1 (ICAM1), ICAM1 (gene 3383); assay: BSK_hDFCGF_ICAM1: BioMAP Diversity Plus: hDFCGF Assay for Intercellular Adhesion Molecule 1 (ICAM1) Biomarker Activity (AID 2284287); conditions: primary human foreskin fibroblasts
# Procedure, shortened: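 Primary human foreskin fibroblasts (hDFCGF system) dosed with chemical; ICAM-1 quantified by ELISA at 24 h relative to DMSO. Parallel SRB total-protein staining to assess overt cytotoxicity.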
structure (smiles),measurement,setting,value
C=C(C)C(=O)OCCC(F)(F)C(F)(F)C(F)(F)C(F)(F)C(F)(F)C(F)(F)F,outcome,[1],inactive
same,outcome,[2],inactive
same,outcome,[3],inactive
same,outcome,[4],inactive
same,AC50,KRT18 (gene 3875),2.19 µM (active)
same,outcome,KRT18 (gene 3875),inactive
same,outcome,[5],inactive
same,outcome,[6],inactive
same,outcome,[7],inactive
same,outcome,[8],inactive
same,outcome,[9],inactive
FC(F)(I)C(F)(F)C(F)(F)C(F)(F)C(F)(F)C(F)(F)I,AC50,[1],32.3 µM (active) [middle of 5 runs]
same,AC50,[2],20.4 µM (active) [middle of 5 runs]
same,AC50,[3],19.6 µM (active) [middle of 5 runs]
same,AC50,[7],5.13 µM (active) [middle of 5 runs]
same,AC50,[8],43.1 µM (active) [middle of 5 runs]
same,AC50,[9],5.98 µM (active) [middle of 5 runs]
NCC(F)(F)C(F)(F)C(F)(F)C(F)(F)C(F)(F)C(F)(F)C(F)(F)F,outcome,[1],inactive
same,outcome,[2],inactive
same,outcome,[3],inactive
same,outcome,[4],inactive
same,outcome,KRT18 (gene 3875),inactive
same,outcome,[5],inactive
same,outcome,[6],inactive
same,outcome,[7],inactive
same,outcome,[8],inactive
same,outcome,[9],inactive
OCCC(F)(F)C(F)(F)C(F)(F)C(F)(F)C(F)(F)C(F)(F)F,outcome,[1],inactive
same,outcome,[2],inactive
same,outcome,[3],inactive
same,outcome,[4],inactive
same,outcome,KRT18 (gene 3875),inactive
same,outcome,[5],inactive
same,outcome,[6],inactive
same,AC50,[7],49.6 µM (active) and 54.3 µM (active)
same,outcome,[8],inactive
same,AC50,[9],44 µM (active) and 54 µM (active)
C[C@@H]1C[C@H]2[C@@H]3CCC4=CC(=O)C=C[C@]4(C)[C@@]3(F)[C@@H](O)C[C@]2(C)[C@@]1(O)C(=O)COP(=O)(O)O,outcome,[1],inactive
same,outcome,[2],inactive
same,AC50,[3],1.6 µM (active) and 182 nM (active)
same,outcome,[4],inactive
same,outcome,KRT18 (gene 3875),inactive
same,outcome,[5],inactive
same,outcome,[6],inactive
same,outcome,[7],inactive
same,AC50,[8],3.41 µM (active)
same,outcome,[8],inactive
same,outcome,[9],inactive
OCCC(F)(F)C(F)(F)C(F)(F)C(F)(F)C(F)(F)C(F)(F)C(F)(F)C(F)(F)F,AC50,[1],22.2 µM (active) and 46.7 µM (active)
same,AC50,[2],23.5 µM (active) and 18.4 µM (active)
same,AC50,[3],12.3 µM (active) and 13.3 µM (active)
same,AC50,[4],21.8 µM (active)
same,outcome,[4],inactive
same,AC50,KRT18 (gene 3875),24.7 µM (active) and 16.8 µM (active)
same,AC50,[5],14.2 µM (active) and 30 µM (active)
same,AC50,[6],44.5 µM (active) and 41 µM (active)
same,AC50,[7],17.1 µM (active) and 11.3 µM (active)
same,AC50,[8],45.5 µM (active) and 44.5 µM (active)
same,AC50,[9],18.1 µM (active) and 18.3 µM (active)
